Laboratory results: PubChem BioAssay (NCATS)
Inconclusive results are not listed. Unmarked numbers belong to inactive results. Activity calls are given as the source filed them. The call rests on the fitted dose curve; in most records, active means well fitted inhibition curve with a large enough effect; inconclusive means small, poorly fitted or top-dose-only effect; inactive means flat fitted curve, though single readings scatter.

Target: Glutathione peroxidase 1 (Homo sapiens) (UniProt P07203)
Sequence (P07203 whole entry, looked up): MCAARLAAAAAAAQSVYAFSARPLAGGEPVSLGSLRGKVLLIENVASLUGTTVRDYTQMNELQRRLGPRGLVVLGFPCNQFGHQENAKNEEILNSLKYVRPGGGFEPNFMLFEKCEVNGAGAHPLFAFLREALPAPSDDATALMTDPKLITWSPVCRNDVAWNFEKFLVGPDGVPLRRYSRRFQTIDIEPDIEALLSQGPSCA
Assay: Primary qHTS Assay for Inhibitors of Recombinant Selenoprotein Glutathione Peroxidase 1 (GPX1) (AID 1845191); further: nearly all actives have a fitted effect of over 65% in size
Conditions: recombinant GPX1, GR-coupled NADPH fluorescence, 15 min; series mostly up to 48.8 µM; activity, negative = inhibition: at the top concentration
Procedure, shortened: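 10 nM GPX1 + cpd, 30 min RT; start w/ 1 mM GSH, 0.5 mM cumene hydroperoxide, 0.5 mM NADPH, 100 nM GR, 0.01% BSA; buffer 50 mM Tris-HCl pH 7.5, 2 mM EDTA, 150 mM NaCl; Fl 340/450, 0 & 15 min.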
On the % scale 0 is the no-effect control and ±100 the full control effect; potency means the concentration at half of the fitted maximal effect.

SMILES	activity, negative = inhibition	outcome	Potency
CC(C)(O)C1=CCC23COC(C2)C(O)(C(=O)O)CCC13 (stereo not given)	-10.6%		
CC1(C)C[C@H]2C3=CCC4[C@@]5(C)CC[C@H](O[C@H]6O[C@H](C(=O)O)[C@@H](O)[C@H](O)[C@H]6O[C@H]6O[C@H](CO)[C@@H](O)[C@H](O)[C@H]6O[C@@H]6O[C@H](CO)[C@@H](O)[C@H](O)[C@H]6O)[C@](C)(CO)C5CC[C@@]4(C)[C@]3(C)CC[C@@]2(C)[C@H](O[C@@H]2OC[C@H](O)[C@H](OC3O[C@H](CO)[C@@H](O)[C@H](O)[C@H]3O)[C@H]2O)[C@@H]1O (stereo not given in full)	0.367% [at 9.52 µM]		
C=CC1(C)C=C2C(O)CC3C(C)(C(=O)O)CCCC3(C)C2CC1 (stereo not given)		inactive [at 27.7 µM]	
O=C(NC[C@H](O)CN1CCc2ccccc2C1)c1cc(NC2COC2)ncn1			inactive
O=C1NC(=Nc2ccccc2F)S/C1=C\c1ccc(C(=O)O)cc1	-12.9%		
CC(c1c[nH]c2ccccc12)C(O)C(=O)O (stereo not given)		inactive	
CC(C)C1=CCC(C)(O)C(OC2OC(CO)C(O)C(O)C2O)C1 (stereo not given)	0.167% [at 27.7 µM]		
CCC(=O)NS(=O)(=O)c1ccc(-c2c(-c3ccccc3)noc2C)cc1			inactive
Cc1c(CN(C)C(=O)/C=C/c2cnc3c(c2)CCC(=O)N3)oc2ccccc12		inactive	
C=CC1(C)C=C2C(=O)CC3C(C)(C)CCCC3(C(=O)O)C2(O)CC1 (stereo not given)		inactive [at 27.7 µM]	
COc1cc(CC(COC2OC(CO)C(O)C(O)C2O)c2cc(/C=C/CO)cc(OC)c2O)ccc1O (stereo not given)	-13.8% [at 27.7 µM]		
CC1(CCC(=O)O)C(=O)C=CC23CC4CC(OC4(C)C2O)C13 (stereo not given)		inactive [at 27.7 µM]	
C=C1CC2(C(=O)O)CC1CCC2C1(C)CCCC2(C)C(=O)OC(O)C21 (stereo not given)	0.0543% [at 27.7 µM]		
CC(=O)OC[C@]1(O)[C@H]2[C@H](OC(=O)CC(C)C)OC=C(CO[C@@H]3O[C@H](CO)[C@@H](O)[C@H](O)[C@H]3O)[C@H]2C[C@@H]1O		inactive [at 27.7 µM]	
C[C@@H]1CC[C@]2(C(=O)O[C@@H]3O[C@H](CO)[C@@H](O)[C@H](O)[C@H]3O)CC[C@]3(C)C(=CCC4[C@@]5(C)C[C@@H](O)[C@H](O)C(C)(C)C5CC[C@]43C)C2[C@]1(C)O (stereo not given in full)		inactive [at 15.3 µM]	
COc1c(C)c(C(=O)c2ccc(N)c(C(=O)O)c2)n2ccccc12			inactive
Cc1nc2c(-c3cnc(N)nc3)nc(N3CCOCC3)nc2n1C(C)C			inactive
COc1cc(COC2OC(CO)C(O)C(O)C2O)cc(OC)c1O (stereo not given)		inactive [at 27.7 µM]	
CC1=CC2(O)/C=C/C(C)(O)CC(O)/C=C/C(=O)OC23C(=O)NC(CC(C)C)C3C1C (stereo not given)	-1.88% [at 27.7 µM]		
C[C@@H]1CC[C@]2(C)C(C[C@@H](O)[C@H](O)[C@]23CO3)[C@@]1(C)CCc1ccoc1 (stereo not given in full)	-20.2% [at 27.7 µM]		
COC1CC(OC2CCC3(C)C(=CCC4C3CCC3(C)C(C(C)O)CCC43O)C2)OC(C)C1OC1OC(C)C(OC2OC(COC3OC(COC4OC(CO)C(O)C(O)C4O)C(O)C(O)C3O)C(O)C(O)C2O)C(OC)C1O (stereo not given)	-2.66% [at 15.3 µM]		
Nc1ccn([C@@H]2C(F)=C(CO)[C@@H](O)[C@H]2O)c(=O)n1	-4.85%		
CC1=C(C)C(=O)OC(C(C)(O)C2CCC3C4CC=C5CC(OC6OC(COC7OC(CO)C(O)C(O)C7O)C(O)C(O)C6O)CC(O)C5(C)C4CCC32C)C1 (stereo not given)	-5.12% [at 15.3 µM]		
CCc1cc2c(=O)c(-c3nc4ccccc4s3)coc2c(CN2CCCCC2)c1O			11.1 µM (active)
COC(=O)[C@H](CC1C=NC=N1)NCC12CC3CC(CC(C3)C1)C2 (stereo not given in full)		inactive	
N#Cc1ccnc(N2C(=O)CC[C@H]2C(=O)N(c2cncc(F)c2)[C@H](C(=O)NC2CC(F)(F)C2)c2ccccc2Cl)c1			inactive
COC(=O)CC1(O)C(=O)Nc2ccccc21 (stereo not given)	-9.24%		
C/C=C(\C)C(=O)O[C@@H]1CC2[C@@H](CC=C3C[C@@H](O[C@H]4C[C@H](OC)[C@H](O[C@H]5C[C@H](OC)[C@H](O[C@H]6C[C@H](OC)[C@H](O[C@H]7C[C@@H](OC)[C@H](O[C@@H]8O[C@H](CO)[C@@H](O)[C@H](O)[C@H]8O)[C@@H](C)O7)[C@@H](C)O6)[C@@H](C)O5)[C@@H](C)O4)CC[C@@]32C)[C@@]2(O)CC[C@H](C(C)=O)[C@@]12C (stereo not given in full)	-14% [at 9.52 µM]		
CCNC(=O)[C@H]1O[C@H](n2cnc3c(NCC(c4ccccc4)c4ccccc4)nc(C(=O)NCCNC(=O)NC4CCN(c5ccccn5)CC4)nc32)[C@H](O)[C@@H]1O		inactive	
COc1cc(C(C)=O)ccc1O[C@@H]1O[C@H](CO[C@@H]2O[C@@H](C)[C@H](O)[C@@H](O)[C@H]2O)[C@@H](O)[C@H](O)[C@H]1O	-3.38% [at 27.7 µM]		
